Laboratory results: PubChem BioAssay (NCATS)
Records with an inconclusive call do not appear. A call without a number means that no potency is given here. The source made the active and inactive calls. Calls follow the shape of the dose curve; as a rule, active = well fitted cell-killing curve with a large enough effect; inconclusive = small, poorly fitted or top-dose-only effect; inactive = flat fitted curve, though single readings scatter.
Potency is read from the fitted curve at half-maximal effect.

Assay: Cell Viability - LYMP2-012 (AID 982);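 also: cellular ATP by luciferase luminescence where a drop means cytotoxicity; cells exposed to compound for one day before reading; nearly all actives have a fitted effect of over 55% in size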
Details: LYMP2-012 lymphoblastoid cell viability qHTS; series mostly up to 92.2 µM
Source text: NIH Chemical Genomics Center [NCGC]
NIH Molecular Libraries Screening Centers Network [MLSCN]
National Institutes of Environmental Health Sciences [NIEHS]
National Toxicology Program [NTP]
We have developed a 1536-well cell-based assay for quantitative high throughput screening (qHTS) against a number of cell lines to determine in vitro cytotoxicity of small molecules. This particular assay uses a human lymphoblastoid cell line (LYMP2-012) purchased from Coriell Institute for Medical Research.
NCGC Assay Protocol Summary:
The CellTiter-Glo luminescent cell viability assay (Promega) is a homogeneous method to measure the number of viable cells in culture. The end point readout of this assay is based on quantitation of intracellular ATP, an indicator of metabolic activity, using the luciferase reaction. Luciferase catalyzes the oxidation of beetle Luciferin to oxyluciferin and light in the presence of ATP. The luminescent signal is proportional to amount of ATP present.
Using the CellTiter-Glo luminescent cell viability assay, the amount of cellular ATP was measured in the lymphoblastoid cell line with complete culture medium following compound treatment for 24 hours. The assay was performed in opaque white Kalypsys 1536-well plates. In the screen, tetraoctylammonium bromide was used as positive control. Library compounds were measured for their ability to cause acute toxicity in the cell line, as reflected by a decrease in intracellular ATP levels, in a concentration-dependent manner. […] AC50 values were determined from concentration-response data modeled with the standard Hill equation.
qHTS protocol for CellTiter Glo lymphoblastoid cellular assay
[Step] [Parameter] [Value] [Description]
1. Reagent; 5 uL; 2500 lymphoblastoid cells/well
2. Time; 5 hr; 37 C incubation
4. Controls; 23 nL; Tetraoctylammonium bromide 6.4pM to 92 uM
5. Time; 24 hr; 37 C incubation
6. Reagent; 5 uL; CellTiter Glo reagent
7. Time; 30 min; Room Temperature
8. Detection; Luminescence; Viewlux plate reader
Keywords: cell viability, cytotoxicity, lymphoblastoid cell line, luminescence, NTPHTS, NTPHTS_NCGC, NIEHS, DSSTox, MLSMR, MLSCN, NIH Roadmap, qHTS, NCGC
For `O=c1[nH]c(=O)n([C@H]2C[C@H](O)[C@@H](CO)O2)cc1Br`, the Potency was “inactive”. In the case of `Nc1ncn([C@@H]2O[C@H](CO)[C@@H](O)[C@H]2O)c(=O)n1`, the Potency is reported as 15.8 µM (active). In the case of `NC(=O)N1c2ccccc2C=Cc2ccccc21`, the Potency is reported as “inactive”. For `Nc1nc(N)c2nc(-c3ccccc3)c(N)nc2n1`, the Potency was “inactive”. With `CCCCNC(=O)NS(=O)(=O)c1ccc(C)cc1` the Potency was “inactive”. With `COc1ccc(CN(CCN(C)C)c2ccccn2)cc1` the Potency was “inactive”. For `NC(=Nc1ccccc1)Nc1ccccc1`, the Potency was “inactive”. With `CN=C(NC#N)NCCSCc1nc[nH]c1C` the Potency was “inactive”. With `COc1cc(Cc2cnc(N)nc2N)cc(OC)c1OC` the Potency was “inactive”. With `CCCCOCCOCCOCc1cc2c(cc1CCC)OCO2` the Potency was “inactive”.
